This note sets out measurements from PubChem BioAssay (NCATS).

What all share (test): qHTS profiling for inhibitors of Plasmodium falciparum proliferation (AID 504749); note: nearly all actives have a fitted effect of over 60% in size
What all share (conditions): P. falciparum in erythrocytes, SYBR Green DNA, 72 h; series mostly up to 28.7 µM

One assay deals with CP265. In a few lines:
(§1)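 SYBR Green fluorescence (ex 485 nm, em 535 nm) reports parasite DNA after 72 h compound exposure of infected red cells at 0.3% parasitemia, 2.5% hematocrit; signal normalized to 0.29 uM artemisinin and vehicle wells.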

Another assay deals with CP266. The procedure, abridged:
as §1

Another assay relates to CP268. In a few lines: as §1
Another assay deals with CP269. In a few lines: as §1
In another assay the test system is CP286. The procedure, abridged: as §1
Another assay relates to CP291. The procedure, abridged: as §1
The subject of a further assay is CP297. The procedure, abridged:
as §1

The test system of another assay is CP305. In a few lines:
as §1

The test system of another assay is CP315. In a few lines:
as §1

Another assay relates to CP325. In a few lines: as §1
Another assay deals with CP329. The procedure, abridged: as §1
The subject of the next assay is CP335. In a few lines:
as §1

Another assay deals with DFO2036. In a few lines:
as §1

In a further assay the test system is DIV14. The procedure, abridged:
as §1

The next assay has as its system DIV17. The procedure, abridged:
as §1

The next assay concerns DIV30. The procedure, abridged:
as §1

The test system of another assay is Dd2. The procedure, abridged:
as §1

The next assay relates to ECU. In a few lines: as §1
A further assay deals with FAB9. The procedure, abridged: as §1
Another assay concerns GB4. The procedure, abridged:
as §1

Results filed as inconclusive are left out. Active and inactive are the calls of the source. Calls come from the whole dose curve; as a rule, active = well fitted inhibition curve with a large enough effect; inconclusive = small, poorly fitted or top-dose-only effect; inactive = flat fitted curve, though single readings scatter.
Potency is the fitted concentration of half-maximal effect.

Regarding `COc1cc(C)nc(-n2nc(C)cc2OC)n1`, the Potency entry in the assay on CP265, with CP266, with CP268, in the assay with CP269, in the assay on CP286 and in the assay with CP291 was “inactive” throughout. The Potency entry with CP297, in the assay with CP305, with CP315, with CP325, with CP329 and in the assay with CP335 was “inactive” each time. Further, the Potency entry with DFO2036, in the assay with DIV14, in the assay with DIV17, with DIV30, in the assay with Dd2 and in the assay on ECU was “inactive” in each case. Besides, the Potency entry in the assay on FAB9 and with GB4 was “inactive” in each case.

On to `FC(F)(F)C(F)(F)C(F)(F)C(F)(F)C(F)(F)C(F)(F)C(F)(F)C(F)(F)Br`, for which the Potency entry in the assay with CP265, in the assay on CP266, in the assay on CP268, in the assay with CP269, with CP286 and with CP291 was “inactive” throughout. For the same compound, the Potency result in the assay on CP297, with CP305, in the assay with CP315, in the assay with CP325, with CP329 and with CP335 was “inactive” in each case. Moreover, the Potency result with DFO2036, in the assay on DIV14, in the assay with DIV17, in the assay with DIV30, in the assay on Dd2 and with ECU was “inactive” in each case. Further, the Potency entry in the assay on FAB9 and in the assay on GB4 was “inactive” each time.

As to `Cc1cccc(C)c1NC(=O)c1ccccc1C(=O)O`, the Potency entry in the assay on CP265, in the assay with CP266, with CP268, with CP269, with CP286 and in the assay with CP291 was “inactive” throughout. The Potency result in the assay on CP297, in the assay on CP305, in the assay with CP315, in the assay with CP325, with CP329 and with CP335 was “inactive” throughout. The Potency entry in the assay on DFO2036, in the assay on DIV14, in the assay on DIV17, in the assay with DIV30, with Dd2 and in the assay on ECU was “inactive” in each case. The Potency result with FAB9 and with GB4 was “inactive” throughout.

As for `CCN1/C(=C/C=C/c2sc3ccccc3[n+]2CC)Sc2ccccc21`, the Potency with CP265 was 0.224 µM (active); in the assay with CP266 it was 0.675 µM (active); with CP268, 0.536 µM (active); in the assay on CP269, 0.379 µM (active); with CP286 it was 0.0501 µM (active); in the assay with CP291, 0.379 µM (active). In addition, the Potency with CP297 was 0.849 µM (active); in the assay on CP305, 0.19 µM (active); in the assay on CP315, 0.757 µM (active); with CP325, 0.601 µM (active); in the assay with CP329, 0.426 µM (active); in the assay on CP335 it was 0.107 µM (active). Besides, the Potency in the assay on DFO2036 was 0.1 µM (active); in the assay on DIV14, 0.478 µM (active); in the assay with DIV17, 0.478 µM (active); in the assay on DIV30 it was 0.675 µM (active); in the assay with Dd2, 0.112 µM (active); with ECU, 0.224 µM (active). The Potency in the assay on FAB9 was 0.282 µM (active); in the assay with GB4, 0.301 µM (active).

For the compound `CCCCCCCCCCCCCCCC(=O)O`, the Potency entry in the assay on CP265, with CP266, in the assay with CP268, with CP269, in the assay on CP286 and with CP291 was “inactive” in each case. Also, the Potency result in the assay on CP297, with CP305, in the assay with CP315, in the assay with CP325, with CP329 and in the assay on CP335 was “inactive” in each case. Also, the Potency entry in the assay on DFO2036, in the assay with DIV14, in the assay on DIV17, in the assay with DIV30, in the assay on Dd2 and with ECU was “inactive” throughout. The Potency entry with FAB9 and in the assay with GB4 was “inactive” throughout.

On to `CC[C@H](c1ccc(O)cc1)[C@@H](CC)c1ccc(O)cc1`, for which the Potency result in the assay with CP265, in the assay on CP266, with CP268, in the assay on CP269, in the assay on CP286 and in the assay with CP291 was “inactive” each time. In addition, the Potency entry with CP297, in the assay with CP305, in the assay on CP315, with CP325, with CP329 and in the assay with CP335 was “inactive” in each case. The Potency entry with DFO2036, in the assay with DIV14, in the assay with DIV17, with DIV30, in the assay with Dd2 and in the assay on ECU was “inactive” in each case. Besides, the Potency result in the assay on FAB9 and with GB4 was “inactive” throughout.

As to `CCOC(=O)[C@H](CCc1ccccc1)N[C@@H](C)C(=O)N1[C@H](C(=O)O)C[C@H]2CCCC[C@@H]21`, the Potency result in the assay with CP265, in the assay on CP266, in the assay with CP268, in the assay on CP269, with CP286 and in the assay on CP291 was “inactive” in each case. Besides, the Potency entry with CP297, in the assay on CP305, with CP315, in the assay with CP325, in the assay with CP329 and in the assay on CP335 was “inactive” throughout. For the same compound, the Potency entry in the assay on DFO2036, with DIV14, with DIV17, in the assay on DIV30, in the assay on Dd2 and with ECU was “inactive” throughout. In addition, the Potency result in the assay on FAB9 and with GB4 was “inactive” each time.

For `NS(=O)(=O)c1ccc(Cl)c(S(N)(=O)=O)c1`, the Potency entry with CP265, in the assay on CP266, in the assay with CP268, in the assay with CP269, in the assay on CP286 and in the assay on CP291 was “inactive” in each case. For the same compound, the Potency entry in the assay on CP297, in the assay on CP305, in the assay with CP315, with CP325, in the assay on CP329 and with CP335 was “inactive” each time. In addition, the Potency entry in the assay on DFO2036, with DIV14, in the assay with DIV17, in the assay with DIV30, with Dd2 and with ECU was “inactive” in each case. Moreover, the Potency result in the assay with FAB9 and in the assay with GB4 was “inactive” in each case.

In the case of `O=C(O)C(Cc1cc(I)c(O)c(I)c1)c1ccccc1` (stereo not given), the Potency result in the assay with CP265, in the assay on CP266, with CP268, in the assay on CP269, with CP286 and with CP291 was “inactive” each time. The Potency entry in the assay on CP297, in the assay on CP305, with CP315, in the assay on CP325, in the assay with CP329 and in the assay on CP335 was “inactive” throughout. Also, the Potency entry in the assay with DFO2036, in the assay with DIV14, with DIV17, in the assay on DIV30, with Dd2 and with ECU was “inactive” throughout. In addition, the Potency result in the assay with FAB9 and in the assay on GB4 was “inactive” throughout.

Consider `NS(=O)(=O)Cc1noc2ccccc12`, for which the Potency entry in the assay on CP265, with CP266, in the assay with CP268, with CP269, in the assay with CP286 and with CP291 was “inactive” each time. Besides, the Potency result in the assay with CP297, in the assay with CP305, in the assay with CP315, in the assay with CP325, in the assay on CP329 and in the assay on CP335 was “inactive” in each case. The Potency entry with DFO2036, in the assay with DIV14, with DIV17, with DIV30, in the assay with Dd2 and in the assay on ECU was “inactive” each time. In addition, the Potency entry in the assay with FAB9 and in the assay with GB4 was “inactive” in each case.

For the compound `O=S(=O)(O)c1ccc(O)cc1`, the Potency result in the assay on CP265, with CP266, in the assay with CP268, with CP269, in the assay with CP286 and in the assay with CP291 was “inactive” throughout. The Potency entry with CP297, in the assay on CP305, with CP315, with CP325, with CP329 and in the assay on CP335 was “inactive” throughout. Besides, the Potency result in the assay on DFO2036, in the assay on DIV14, with DIV17, in the assay on DIV30, with Dd2 and with ECU was “inactive” each time. Further, the Potency entry with FAB9 and with GB4 was “inactive” each time.

Consider `CC(=O)NC(=O)c1ccccc1O`, for which the Potency entry with CP265, with CP266, with CP268, in the assay on CP269, in the assay with CP286 and in the assay with CP291 was “inactive” each time. Further, the Potency entry with CP297, in the assay with CP305, with CP315, in the assay with CP325, in the assay on CP329 and with CP335 was “inactive” each time. For the same compound, the Potency result with DFO2036, in the assay with DIV14, in the assay on DIV17, in the assay on DIV30, with Dd2 and with ECU was “inactive” in each case. Also, the Potency entry with FAB9 and in the assay on GB4 was “inactive” each time.

As to `CCCCCCCCCCCCCC[N+](C)(C)Cc1ccccc1`, the Potency is 8.91 µM (active) in the assay with CP265; 10.7 µM (active) in the assay with CP266; 6.75 µM (active) in the assay on CP268; 4.78 µM (active) in the assay on CP269; 3.16 µM (active) in the assay on CP286; 4.78 µM (active) in the assay with CP291. The Potency with CP297 is 5.36 µM (active); in the assay with CP305 it was 5.36 µM (active); in the assay on CP315, 10.7 µM (active); in the assay with CP325 it was 5.36 µM (active); in the assay on CP329, 4.78 µM (active); in the assay with CP335, 4.78 µM (active). The Potency in the assay with DFO2036 is 7.94 µM (active); in the assay with DIV14 it was 4.78 µM (active); in the assay on DIV17, 4.78 µM (active); in the assay on DIV30 it was 6.75 µM (active); in the assay with Dd2, 10 µM (active); with ECU it was 7.08 µM (active). In addition, the Potency in the assay on FAB9 is 5.62 µM (active); with GB4, 4.26 µM (active).
